Test [1] is described as follows: antimalarial activity against Dd2 strain (AID 2302;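 active = growth inhibition above 50% at the single 2 µM test dose, taken to imply half-maximal potency below 2 µM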;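 also: 0% = DMSO untreated growth and 100% = chloroquine plus artemisinin killed control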). Conditions: P. falciparum Dd2 in RBCs, LDH growth readout, 72 h; at 2 µM; stronger effect = higher value.
Test [2] in a line: HepG2 cytotoxicity, primary screen, cytotoxicity control for P. falciparum antimalarial project, cell-based, ATP luminescence (AID 2303;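 active = inhibition above 50%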;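 also: 0% = DMSO wells and 100% = digitonin-killed cells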). Conditions: HepG2 viability, 24-48 h, at 10 µM, stronger effect = higher value.
Test [3] concerns the target L-lactate dehydrogenase (Plasmodium falciparum (isolate CDC / Honduras)) (UniProt Q27743). Nature of the test: PfLDH activity inhibition – cell lysate, 3D7 strain, counter-screen for P. falciparum growth inhibition project (AID 2304).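 Also: 0% = vehicle and 100% = reference inhibitor.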 To be noted: P. falciparum 3D7 crude extract, LDH APAD/NBT absorbance; at 2 µM; stronger effect = higher value. A general note: The purpose of a counterscreen is to sort out artefacts and off-target activity.

A short description of test [4]: inhibition of 3D7 malaria parasite growth – strain 3D7 (AID 2306).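 Also: 0% = DMSO wells and 100% = chloroquine plus artemisinin control wells.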 Conditions: P. falciparum 3D7 erythrocytic growth, LDH absorbance, 72 h; at 2 µM; stronger effect = higher value.
For test [5], the target named is Calcium-dependent protein kinase 1 (Plasmodium falciparum (isolate 3D7)) (UniProt P62344). The experiment in a line: PfCDPK1 kinase inhibitors, biochemical, TCAMS library (AID 1159585; cut-off not given, nearly all actives have IC50 up to about 0.98 µM;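 also: inhibitors leave more ATP so luminescence rises with inhibition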). To be noted: recombinant PfCDPK1, Kinase-Glo ATP depletion luminescence.
Test [6] has as its target Plasmodium falciparum protein kinase 6 (PK6, PF3D7_1337100) (UniProt Q8IDW1). Nature of the test: PfPK6 kinase inhibitors, biochemical, TCAMS library (AID 1159586). Conditions: recombinant PfPK6, Kinase-Glo ATP depletion luminescence. (In general: In Kinase-Glo more light means more ATP remaining.)
In test [7] the target is Protein kinase 7 (PK7), Plasmodium falciparum 3D7 (PF3D7_0213400) (UniProt Q7YTF7). Nature of the test: inhibition of Plasmodium PK7 catalytic activity – biochemical, TCAMS antimalarial set, Kinase-Glo luminescence (AID 1159587). Conditions: recombinant PfPK7, Kinase-Glo ATP depletion luminescence.
Test [8] deals with Calcium-dependent protein kinase 4 (Plasmodium falciparum (isolate 3D7)) (UniProt Q8IBS5). The experiment in a line: PfCDPK4 kinase inhibitors, biochemical, TCAMS library (AID 1159588; cut-off not given, nearly all actives have IC50 up to about 0.91 µM). To be noted: recombinant PfCDPK4, Kinase-Glo ATP depletion luminescence.

A number with no mark means an inactive call. For some of these results: Measured potencies and affinities stand elsewhere. The source made the active and inactive calls. Unless noted, no rule for the calls is given here.

Calcium-dependent protein kinase 1 (Plasmodium falciparum (isolate 3D7)), sequence (P62344 whole entry, looked up): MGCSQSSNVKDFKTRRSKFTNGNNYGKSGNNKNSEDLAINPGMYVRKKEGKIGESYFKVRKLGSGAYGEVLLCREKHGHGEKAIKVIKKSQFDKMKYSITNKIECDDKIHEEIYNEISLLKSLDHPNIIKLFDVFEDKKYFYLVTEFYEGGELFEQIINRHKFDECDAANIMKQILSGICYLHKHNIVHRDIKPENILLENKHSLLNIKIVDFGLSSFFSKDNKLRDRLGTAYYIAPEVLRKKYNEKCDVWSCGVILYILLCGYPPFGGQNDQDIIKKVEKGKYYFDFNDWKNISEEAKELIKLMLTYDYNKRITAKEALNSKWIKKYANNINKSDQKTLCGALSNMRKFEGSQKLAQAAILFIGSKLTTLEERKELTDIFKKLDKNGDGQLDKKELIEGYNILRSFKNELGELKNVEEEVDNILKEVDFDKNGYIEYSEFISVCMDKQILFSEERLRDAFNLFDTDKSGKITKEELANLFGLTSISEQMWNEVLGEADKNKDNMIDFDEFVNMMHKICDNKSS
Plasmodium falciparum protein kinase 6 (PK6, PF3D7_1337100), sequence (Q8IDW1 1-305): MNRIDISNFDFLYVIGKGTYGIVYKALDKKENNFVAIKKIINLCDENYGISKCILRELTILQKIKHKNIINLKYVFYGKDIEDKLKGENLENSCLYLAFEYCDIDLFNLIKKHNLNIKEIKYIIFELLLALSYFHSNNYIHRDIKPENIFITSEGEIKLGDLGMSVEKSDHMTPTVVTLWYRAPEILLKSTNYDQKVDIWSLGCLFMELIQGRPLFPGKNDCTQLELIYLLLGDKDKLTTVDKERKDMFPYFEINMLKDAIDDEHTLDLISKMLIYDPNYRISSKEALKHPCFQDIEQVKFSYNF
Protein kinase 7 (PK7), Plasmodium falciparum 3D7 (PF3D7_0213400), sequence (Q7YTF7 1-343): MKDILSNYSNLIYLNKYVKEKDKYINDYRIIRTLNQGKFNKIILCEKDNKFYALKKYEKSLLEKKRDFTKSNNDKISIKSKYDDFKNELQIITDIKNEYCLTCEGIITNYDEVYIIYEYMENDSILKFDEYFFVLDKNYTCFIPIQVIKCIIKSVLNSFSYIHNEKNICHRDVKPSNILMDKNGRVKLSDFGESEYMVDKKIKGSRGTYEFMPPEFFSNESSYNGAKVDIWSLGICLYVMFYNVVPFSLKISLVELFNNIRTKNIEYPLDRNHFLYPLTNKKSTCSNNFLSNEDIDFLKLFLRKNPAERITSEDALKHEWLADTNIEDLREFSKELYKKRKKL
Calcium-dependent protein kinase 4 (Plasmodium falciparum (isolate 3D7)), sequence (Q8IBS5 whole entry, looked up): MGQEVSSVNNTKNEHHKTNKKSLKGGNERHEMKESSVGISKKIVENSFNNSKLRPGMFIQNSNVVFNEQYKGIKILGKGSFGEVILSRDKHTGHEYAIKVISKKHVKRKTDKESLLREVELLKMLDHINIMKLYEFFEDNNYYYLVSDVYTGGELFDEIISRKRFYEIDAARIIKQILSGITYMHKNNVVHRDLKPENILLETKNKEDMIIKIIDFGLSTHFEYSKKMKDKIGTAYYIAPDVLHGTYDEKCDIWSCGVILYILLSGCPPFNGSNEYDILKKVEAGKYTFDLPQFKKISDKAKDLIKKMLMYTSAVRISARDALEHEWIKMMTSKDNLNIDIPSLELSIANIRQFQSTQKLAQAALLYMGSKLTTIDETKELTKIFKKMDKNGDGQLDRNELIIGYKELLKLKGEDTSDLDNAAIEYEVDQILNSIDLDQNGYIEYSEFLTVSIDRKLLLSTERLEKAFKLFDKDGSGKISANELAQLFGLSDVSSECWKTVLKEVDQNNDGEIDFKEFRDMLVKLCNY
L-lactate dehydrogenase (Plasmodium falciparum (isolate CDC / Honduras)), sequence (Q27743 whole entry, looked up): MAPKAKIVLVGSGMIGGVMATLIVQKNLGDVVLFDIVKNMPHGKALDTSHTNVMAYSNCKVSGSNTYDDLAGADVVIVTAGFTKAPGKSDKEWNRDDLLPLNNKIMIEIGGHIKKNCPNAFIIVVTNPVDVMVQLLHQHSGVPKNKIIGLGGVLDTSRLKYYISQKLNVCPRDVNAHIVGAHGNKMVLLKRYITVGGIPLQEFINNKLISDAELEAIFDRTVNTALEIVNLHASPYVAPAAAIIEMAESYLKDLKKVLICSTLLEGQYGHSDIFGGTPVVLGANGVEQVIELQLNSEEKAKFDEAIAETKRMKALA

The term inhibition denotes the relative decrease from the control value, in per cent. Take `COc1cccc(C=NNc2cc(C)nc3c(OC)cccc23)c1`: the growth inhibition was 58% (active) in test [1] and 99% (active) in test [4]. In addition, the inhibition in test [2] was 6%; in test [3], -6%. The outcome in test [5], in test [6], in test [7] and in test [8] was inactive.

In the case of `COc1ccc(CC(=O)NC(CCCN2CCC(c3ccccc3)CC2)c2ccc(Cl)c(Cl)c2)cc1OC` (centres undefined), the growth inhibition in test [1] is 57% (active); in test [4], 82% (active). Besides, the inhibition in test [2] was 28%; in test [3], -7%. Also, the outcome in test [5], in test [6], in test [7] and in test [8] was inactive.

Consider `Cc1ccc(S(C)(=O)=O)cc1/C=C/C(=O)O`, for which the growth inhibition in test [1] is 1%; in test [4], 96% (active). For the same compound, the values for the inhibition in test [2] and in test [3] were -7% and 4%, respectively. The result in test [5], in test [6], in test [7] and in test [8] was inactive.

Take `CN(C)c1ccc(-c2ccc(C(=O)NC3CCN(Cc4ccc5c(c4)OCCO5)CC3)s2)cc1`: the figures for the growth inhibition in test [1] and in test [4] were 73% (active) and 100% (active), respectively. In addition, the inhibition in test [2] was 36%; in test [3], -2%. Also, the result in test [5], in test [6], in test [7] and in test [8] was inactive.

Turning to `COc1cc(CCCOc2c(N)nc(N)nc2N)cc(OC)c1OC`, the growth inhibition in test [1] was 0%; in test [4], 88% (active). Further, the inhibition in test [2] was 8%; in test [3], 2%. The outcome in test [5], in test [6], in test [7] and in test [8] was inactive.

Turning to `O=S1C(Cl)=C(c2ccc(Cl)cc2)c2ccc(Cl)cc21` (centres undefined), the growth inhibition in test [1] was 99% (active); in test [4], 91% (active). Also, the inhibition in test [2] was 33%; in test [3] it was 1%. The outcome in test [5], in test [6], in test [7] and in test [8] was inactive.

On to `Cc1cccc(-c2ccc(CNC3CCN(CC4Cn5c(=O)ccc6ccc(F)c4c65)CC3)cn2)c1` (centres undefined), for which the growth inhibition is 2% in test [1] and 90% (active) in test [4]. Further, the inhibition in test [2] and in test [3] was -2% each time. For the same compound, the outcome in test [5], in test [6], in test [7] and in test [8] was inactive.

With `CC(=O)Nc1ccc(C2NC(=O)NC(c3ccccc3)=C2c2nc3ccccc3s2)cc1` (centres undefined), the growth inhibition in test [1] is 96% (active); in test [4] it was 93% (active). The inhibition in test [2] was -3%; in test [3] it was 3%. Besides, the outcome in test [5], in test [6], in test [7] and in test [8] was inactive.

In the case of `O=C(Nc1nc(-c2ccccn2)cs1)c1ccccc1COc1ccccc1`, the values for the growth inhibition in test [1] and in test [4] were 42% and 83% (active), respectively. In addition, the inhibition in test [2] was 34%; in test [3], -2%. Besides, the outcome in test [5], in test [6], in test [7] and in test [8] was inactive.

Consider `FC(F)(F)c1ccc2c(C=Cc3ccncc3)c[nH]c2c1`, for which the values for the growth inhibition in test [1] and in test [4] were 76% (active) and 98% (active), respectively. Further, the inhibition in test [2] is -12%; in test [3], -2%. Also, the outcome in test [5], in test [6], in test [7] and in test [8] was inactive.

For the compound `COc1ccc(CNCc2ccsc2)cc1-c1ccc(S(=O)(=O)NCCN2CCCC2)c(C)c1`, the growth inhibition is 43% in test [1] and 85% (active) in test [4]. Also, the inhibition in test [2] is 49%; in test [3] it was -1%. For the same compound, the result in test [5], in test [6], in test [7] and in test [8] was inactive.

Take `Cc1c2ccc(N(C)c3ccnc(Nc4ccc5c(c4)nc(NC(C)C)n5C)n3)cc2nn1C`: the growth inhibition in test [1] and in test [4] was 100% (active) throughout. For the same compound, the inhibition in test [2] was 2%; in test [3], -4%. The outcome in test [5], in test [6], in test [7] and in test [8] was inactive.

Take `CC(C)(O)CC(C)(C)c1cc(Cl)ccc1O`: the growth inhibition in test [1] was 1%; in test [4], 96% (active). The inhibition in test [2] is 5%; in test [3], 7%. For the same compound, the result in test [5], in test [6], in test [7] and in test [8] was inactive.

Consider `CCc1c[nH]c2c(N3CCCC3=O)cc(C(=O)N[C@@H](Cc3ccccc3)[C@H](O)CNC(C)(C)c3cccc(OC)c3)cc12`, for which the growth inhibition is 98% (active) in test [1] and 93% (active) in test [4]. Besides, the inhibition is 0% in test [2] and 2% in test [3]. For the same compound, the result in test [5], in test [6], in test [7] and in test [8] was inactive.

With `CCCCOP(=O)(OCCCC)C(=Cc1ccc(O)c2ccccc12)P(=O)(OCCCC)OCCCC`, the growth inhibition in test [1] was 64% (active); in test [4] it was 84% (active). Besides, the inhibition in test [2] was 1%; in test [3], -6%. The result in test [5], in test [6], in test [7] and in test [8] was inactive.

For `COc1ccc2nccc(NN=Cc3cccc(Cl)c3)c2c1`, the growth inhibition is 99% (active) in test [1] and 100% (active) in test [4]. Also, the inhibition was 1% in test [2] and 3% in test [3]. The outcome in test [5], in test [6], in test [7] and in test [8] was inactive.

Consider `CN(Cc1ccccc1)C1CCCN(c2cc(NC(=O)c3cccs3)ccn2)C1` (centres undefined), for which the figures for the growth inhibition in test [1] and in test [4] were 90% (active) and 88% (active), respectively. The inhibition in test [2] was 2%; in test [3], -1%. The outcome in test [5], in test [6], in test [7] and in test [8] was inactive.

`CCc1ccc(CN2CCC(CNC(=O)c3cc(-c4cccc(F)c4)cs3)C2)cc1` (centres undefined): the growth inhibition in test [1] was 4%; in test [4], 84% (active). Moreover, the inhibition is 23% in test [2] and 2% in test [3]. Moreover, the result in test [5], in test [6], in test [7] and in test [8] was inactive.

With `Nc1nc(-c2ccccn2)nc(-n2nc(-c3cccc(C(F)(F)F)c3)cc2N)n1`, the figures for the growth inhibition in test [1] and in test [4] were 74% (active) and 87% (active), respectively. Moreover, the results for the inhibition in test [2] and in test [3] were 14% and -5%, respectively. Moreover, the outcome in test [5], in test [6], in test [7] and in test [8] was inactive.

Consider `Cc1cccc2[nH]c(-c3ccc(-c4ccc(CNCCCNS(C)(=O)=O)cc4)s3)nc12`, for which the values for the growth inhibition in test [1] and in test [4] were 4% and 99% (active), respectively. The inhibition in test [2] is 13%; in test [3], 3%. The outcome in test [5], in test [6], in test [7] and in test [8] was inactive.

Take `CC(NC(=O)c1cc(-c2ccccc2)nc2c1cnn2C(C)C)C1CC1` (centres undefined): the growth inhibition in test [1] was 88% (active); in test [4], 101% (active). Besides, the inhibition in test [2] was 35%; in test [3], -2%. The result in test [5], in test [6], in test [7] and in test [8] was inactive.

As to `COc1cc(Cc2cnc(N)nc2N)cc(OCCCCC2SC(=O)NC2=O)c1Br` (centres undefined), the growth inhibition in test [1] is -2%; in test [4], 94% (active). For the same compound, the inhibition in test [2] was 15%; in test [3] it was 4%. Moreover, the outcome in test [5], in test [6], in test [7] and in test [8] was inactive.

Take `Cc1cc(C)c2[nH]cc(C(=O)O)c(=O)c2c1`: the results for the growth inhibition in test [1] and in test [4] were 60% (active) and 93% (active), respectively. Further, the values for the inhibition in test [2] and in test [3] were -1% and -6%, respectively. Moreover, the result in test [5], in test [6], in test [7] and in test [8] was inactive.

The values above are taken from PubChem BioAssay.
